Test results taken from the supplement of paper PMC12645437, “Orthogonal IMiD-Degron Pairs Induce Selective Protein Degradation in Cells” (ACS Chemical Biology, 2025).
Whole data set: some 8,300 sequences, median “log2 fold change of degron read counts, EGFP-low vs EGFP+ sorted cells (limma voom), compound-induced degradation” near -1.1, cut for the highest 2% near 3.2. Many of the other results were omitted from the sample, so the highest values are more common in it than they were.

T1: CRBN, Q96SW2
T1 chain: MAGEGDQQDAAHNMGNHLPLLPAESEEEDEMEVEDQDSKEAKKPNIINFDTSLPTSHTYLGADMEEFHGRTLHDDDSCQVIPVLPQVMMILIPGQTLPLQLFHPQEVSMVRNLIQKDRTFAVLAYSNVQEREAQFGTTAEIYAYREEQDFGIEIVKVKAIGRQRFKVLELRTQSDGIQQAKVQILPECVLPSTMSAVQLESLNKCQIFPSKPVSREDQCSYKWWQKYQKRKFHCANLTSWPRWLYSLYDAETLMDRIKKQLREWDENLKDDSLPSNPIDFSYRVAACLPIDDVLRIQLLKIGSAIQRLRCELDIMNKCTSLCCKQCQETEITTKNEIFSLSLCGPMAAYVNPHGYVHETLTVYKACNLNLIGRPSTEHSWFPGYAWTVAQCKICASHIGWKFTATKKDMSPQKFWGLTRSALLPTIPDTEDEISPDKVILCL

B1: 46F_47I_49N_50Q_52G_53H_54Q_55F_67L_, Q9UKT9 (peptide)
chain: FICNQCGHQFTQKGNLLRHIKL
B2: 46F_47N_49E_50I_52G_53A_54F_55F_67L_, Q9UKT9 (peptide)
chain: FNCEICGAFFTQKGNLLRHIKL
B3: 46F_47A_49N_50I_52G_53A_54G_55F_67L_, Q9UKT9 (peptide)
chain: FACNICGAGFTQKGNLLRHIKL
B4: 46F_47W_49E_50I_52G_53R_54H_55F_67L_, Q9UKT9 (peptide)
chain: FWCEICGRHFTQKGNLLRHIKL
B5: 46F_47N_49P_50I_52G_53R_54M_55F_67L_, Q9UKT9 (peptide)
chain: FNCPICGRMFTQKGNLLRHIKL
B6: 46F_47G_49N_50Q_52G_53H_54N_55F_67L_, Q9UKT9 (peptide)
chain: FGCNQCGHNFTQKGNLLRHIKL
B7: 46L_47L_49P_50I_52G_53F_54H_55C_67L_, Q9UKT9 (peptide)
chain: LLCPICGFHCTQKGNLLRHIKL
B8: 46F_47I_49P_50I_52G_53H_54F_55F_67L_, Q9UKT9 (peptide)
chain: FICPICGHFFTQKGNLLRHIKL
B9: 46L_47W_49P_50I_52G_53F_54T_55C_67L_, Q9UKT9 (peptide)
chain: LWCPICGFTCTQKGNLLRHIKL
B10: 46L_47G_49P_50I_52G_53F_54T_55C_67L_, Q9UKT9 (peptide)
chain: LGCPICGFTCTQKGNLLRHIKL
B11: 46L_47Y_49P_50I_52G_53F_54T_55C_67L_, Q9UKT9 (peptide)
chain: LYCPICGFTCTQKGNLLRHIKL
B12: 46L_47E_49P_50I_52G_53F_54T_55C_67L_, Q9UKT9 (peptide)
chain: LECPICGFTCTQKGNLLRHIKL
B13: 46L_47E_49E_50I_52G_53F_54T_55C_67L_, Q9UKT9 (peptide)
chain: LECEICGFTCTQKGNLLRHIKL
B14: 46L_47Q_49N_50Q_52G_53F_54I_55C_67L_, Q9UKT9 (peptide)
chain: LQCNQCGFICTQKGNLLRHIKL
B15: 46F_47V_49N_50Q_52G_53R_54T_55F_67L_, Q9UKT9 (peptide)
chain: FVCNQCGRTFTQKGNLLRHIKL
B16: 46F_47A_49D_50Q_52G_53A_54I_55F_67L_, Q9UKT9 (peptide)
chain: FACDQCGAIFTQKGNLLRHIKL
B17: 46F_47E_49E_50I_52G_53H_54H_55F_67L_, Q9UKT9 (peptide)
chain: FECEICGHHFTQKGNLLRHIKL
B18: 46F_47W_49P_50I_52G_53R_54H_55F_67L_, Q9UKT9 (peptide)
chain: FWCPICGRHFTQKGNLLRHIKL
B19: 46F_47T_49N_50Q_52G_53A_54N_55F_67L_, Q9UKT9 (peptide)
chain: FTCNQCGANFTQKGNLLRHIKL
B20: 46F_47C_49E_50Q_52G_53A_54Q_55F_67L_, Q9UKT9 (peptide)
chain: FCCEQCGAQFTQKGNLLRHIKL
B21: 46F_47F_49D_50V_52G_53A_54G_55F_67L_, Q9UKT9 (peptide)
chain: FFCDVCGAGFTQKGNLLRHIKL
B22: 46F_47I_49E_50I_52G_53R_54F_55F_67L_, Q9UKT9 (peptide)
chain: FICEICGRFFTQKGNLLRHIKL
B23: 46F_47R_49N_50I_52G_53A_54F_55F_67L_, Q9UKT9 (peptide)
chain: FRCNICGAFFTQKGNLLRHIKL
B24: 46F_47T_49E_50Q_52G_53A_54T_55F_67L_, Q9UKT9 (peptide)
chain: FTCEQCGATFTQKGNLLRHIKL
B25: 46L_47C_49P_50I_52G_53F_54T_55C_67L_, Q9UKT9 (peptide)
chain: LCCPICGFTCTQKGNLLRHIKL
B26: 46L_47D_49P_50I_52G_53F_54T_55C_67L_, Q9UKT9 (peptide)
chain: LDCPICGFTCTQKGNLLRHIKL
B27: 46L_47N_49P_50I_52G_53F_54T_55C_67L_, Q9UKT9 (peptide)
chain: LNCPICGFTCTQKGNLLRHIKL
B28: 46F_47F_49N_50Q_52G_53H_54L_55F_67L_, Q9UKT9 (peptide)
chain: FFCNQCGHLFTQKGNLLRHIKL

Biological target: T1, CRBN, Q96SW2
Assay: log2 fold change of degron read counts, EGFP-low vs EGFP+ sorted cells (limma voom), compound-induced degradation; higher = more compound-induced degradation of the degron-EGFP fusion; degrons are variants of IKZF1/3 zinc finger 2; compound dose not given here
Details: Jurkat, 18 h
[1] = compound: compound 19 (5-tert-butyl-thalidomide)
[2] = compound: compound 22 (5-morpholino-thalidomide)
[3] = compound: compound 33 (diphenyl IMiD analogue)
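Further: pooled lentiviral library of zinc finger degron-EGFP fusions in mCherry-positive Jurkat cells, FACS-sorted after compound exposure, with degron abundance counted by next-generation sequencing.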

Sequence | log2 fold change of degron read counts [1] | log2 fold change of degron read counts [2] | log2 fold change of degron read counts [3] | log2 fold change of degron read counts (compound: thalidomide)
B1 | -3.84 | -3.33 | -2.9 | -3.11
B2 | 0.798 | -1.38 | -0.734 | -1.26
B3 | 1.91 | 0.962 | -0.444 | -0.984
B4 | 0.466 | 0.665 | 0.0348 | -0.898
B5 | -0.587 | -0.626 | -0.159 | -0.181
B6 | -2.02 | -2.05 | -2.04 | -1.85
B7 | -0.42 | 0.0892 | 1.25 | 1.51
B8 | -1.6 | -2.08 | -1.13 | -1.31
B9 | 3.24 | 3.71 | 3.05 | 2.09
B10 | 3.65 | 2.87 | 1.97 | 1.36
B11 | 3.6 | 3.63 | 2.97 | 2.63
B12 | 1.1 | 0.00767 | 2.64 | 3.38
B13 | 0.26 | -0.872 | 1.66 | 2.87
B14 | -2.79 | -2.4 | -2.23 | -0.473
B15 | -2.81 | -2.9 | -2.85 | -2.6
B16 | -1.3 | -2.79 | -2.17 | -2.61
B17 | -3.57 | -3.77 | -3.12 | -3.14
B18 | 0.105 | 0.12 | -0.0382 | -0.795
B19 | -2.31 | -1.9 | -1.02 | -1.51
B20 | -0.606 | -1.61 | 0.54 | -0.701
B21 | 2.13 | 0.815 | -0.261 | -2.07
B22 | -1.91 | -1.81 | -0.249 | -0.59
B23 | -1.52 | -1.67 | -0.33 | 0.791
B24 | -2.43 | -0.729 | 0.386 | 0.407
B25 | 2.3 | 2.71 | 3.14 | 3.38
B26 | 1.14 | 0.297 | 1.7 | 2.41
B27 | 2.24 | 1.48 | 1.4 | 1.99
B28 | -1.66 | -2.07 | -1.87 | -1.3
